Active and inactive are the calls of the source.
Key:
Albumin (Bos taurus) = Albumin (Bos taurus) (UniProt P02769); assay: bovine serum albumin binders on microarray, profiling panel, artefact control for SMM control protein annotation, biochemical, small-molecule microarray, Alexa647 label, 635/667 nm fluorescence (AID 1118); details: BSA-A647 binding, fluorescence 635 nm, higher = more signal;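 also: score merges 667 nm emission intensity and signal-to-noise per printed compound spot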
[1] = small-molecule microarray binders of probe aXIP, primary screen, biochemical, NeuroSMM set, 635/667 nm fluorescence (AID 1119); details: higher = more signal, called active from +8 up or from −8 down;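 also: probe is the protein aXip251-270 applied at 1 µg/mL to compound-printed slides; binding of probe to printed compounds measured as 667 nm fluorescence plus signal to noise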
[2] = small-molecule binders of probe aNOTCH3, primary screen, biochemical, small-molecule microarray, 635/667 nm fluorescence (AID 1120); details: higher = more signal;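 also: probe is a biotin-tagged antibody raised against NOTCH3 rather than NOTCH3 protein; score merges spot fluorescence near 667 nm with spot signal to noise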
[3] = small-molecule binders of probe aNOTCH2, primary screen, biochemical, small-molecule microarray, 635/667 nm fluorescence (AID 1121); details: higher = more signal;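 also: score merges feature fluorescence read at 667 nm with its signal to noise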
[4] = molecular target: Carbonic anhydrase 2 (Homo sapiens) (UniProt P00918); assay: CAII small-molecule binders, profiling panel, biochemical, small-molecule microarray, Alexa647-labelled CAII (AID 1122); details: CAII-A647 binding fluorescence, higher = more signal
[5] = COS7 lysate on small-molecule microarray, probe aHis, 635 nm (AID 1123); details: COS7 cell lysate, fluorescence, higher = more signal;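 also: z-score combines 667nm fluorescence intensity with signal-to-noise per printed compound spot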
[6] = compound binding in COS7 lysate, probe aLAP1, primary screen, cell lysate, small-molecule microarray (AID 1124); details: probe aLAP1, fluorescence, higher = more signal;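 also: lysate comes from COS7 cells expressing LAP1 and is applied at 0.3 µg/mL; score merges spot fluorescence near 667 nm with signal-to-noise over triplicate slides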
Sam68 (KHDRBS1) = assay: Sam68 small-molecule binders, primary screen, biochemical, small-molecule microarray, 635 nm fluorescence (AID 1125); details: small-molecule microarray binding, higher = more signal;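 also: score merges 667 nm channel intensity with signal to noise over triplicate slides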
[7] = test system: Chordin-like protein 2 (CHRDL2); assay: CHRDL2 small-molecule binders, primary screen, biochemical, small-molecule microarray, 635 nm fluorescence (AID 1126); details: small-molecule microarray binding, fluorescence 635 nm; higher = more signal;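 also: printed compound slides probed with Chrdl2 protein at 4 µg/mL for 1 h at 4 C; score merges 667 nm emission intensity with signal to noise over three replicate slides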
[8] = molecular target: Concanavalin-A (Canavalia ensiformis) (UniProt P02866); assay: ConA small-molecule binders, primary screen, artefact control for SMM control protein annotation, biochemical, small-molecule microarray, Alexa647 label, 635 nm (AID 1127); details: ConA-A647 binding fluorescence, higher = more signal;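 also: z combines 667 nm emission intensity with signal-to-noise across three replicate slides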
Chain of Concanavalin-A (Canavalia ensiformis) (P02866 whole entry, looked up): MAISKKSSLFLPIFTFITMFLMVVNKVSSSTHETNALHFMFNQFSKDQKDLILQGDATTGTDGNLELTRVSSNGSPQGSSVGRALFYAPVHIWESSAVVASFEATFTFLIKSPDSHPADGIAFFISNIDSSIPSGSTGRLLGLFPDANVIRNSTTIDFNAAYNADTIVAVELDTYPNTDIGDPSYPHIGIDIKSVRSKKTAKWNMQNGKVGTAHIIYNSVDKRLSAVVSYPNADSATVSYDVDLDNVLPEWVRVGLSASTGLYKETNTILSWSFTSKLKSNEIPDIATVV

[9] = anti-His antibody binders, primary screen, artefact control for SMM control protein annotation, biochemical, small-molecule microarray, 635 nm fluorescence (AID 1128); details: anti-His Alexa647 antibody binding, higher = more signal;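 also: score merges feature fluorescence with signal-to-noise for each printed compound spot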
[10] = test system: Human papillomavirus type 1a E7 protein (residues 1-88); assay: HPV1a E7 small-molecule binders, primary screen, biochemical, small-molecule microarray, residues 1-88, 635 nm (AID 1129); details: small-molecule microarray binding, fluorescence 635 nm; higher = more signal
[11] = molecular target: Focal adhesion kinase 1 (Homo sapiens) (UniProt Q05397); assay: small-molecule microarray binders of FAK, primary screen, biochemical, 635/667 nm fluorescence, BSA, DTT (AID 1130); details: PTK2 binding, 635 nm fluorescence, higher = more signal;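 also: composite of spot emission at 667 nm and signal to noise over triplicate slides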
Chain of Focal adhesion kinase 1 (Homo sapiens) (Q05397 whole entry, looked up): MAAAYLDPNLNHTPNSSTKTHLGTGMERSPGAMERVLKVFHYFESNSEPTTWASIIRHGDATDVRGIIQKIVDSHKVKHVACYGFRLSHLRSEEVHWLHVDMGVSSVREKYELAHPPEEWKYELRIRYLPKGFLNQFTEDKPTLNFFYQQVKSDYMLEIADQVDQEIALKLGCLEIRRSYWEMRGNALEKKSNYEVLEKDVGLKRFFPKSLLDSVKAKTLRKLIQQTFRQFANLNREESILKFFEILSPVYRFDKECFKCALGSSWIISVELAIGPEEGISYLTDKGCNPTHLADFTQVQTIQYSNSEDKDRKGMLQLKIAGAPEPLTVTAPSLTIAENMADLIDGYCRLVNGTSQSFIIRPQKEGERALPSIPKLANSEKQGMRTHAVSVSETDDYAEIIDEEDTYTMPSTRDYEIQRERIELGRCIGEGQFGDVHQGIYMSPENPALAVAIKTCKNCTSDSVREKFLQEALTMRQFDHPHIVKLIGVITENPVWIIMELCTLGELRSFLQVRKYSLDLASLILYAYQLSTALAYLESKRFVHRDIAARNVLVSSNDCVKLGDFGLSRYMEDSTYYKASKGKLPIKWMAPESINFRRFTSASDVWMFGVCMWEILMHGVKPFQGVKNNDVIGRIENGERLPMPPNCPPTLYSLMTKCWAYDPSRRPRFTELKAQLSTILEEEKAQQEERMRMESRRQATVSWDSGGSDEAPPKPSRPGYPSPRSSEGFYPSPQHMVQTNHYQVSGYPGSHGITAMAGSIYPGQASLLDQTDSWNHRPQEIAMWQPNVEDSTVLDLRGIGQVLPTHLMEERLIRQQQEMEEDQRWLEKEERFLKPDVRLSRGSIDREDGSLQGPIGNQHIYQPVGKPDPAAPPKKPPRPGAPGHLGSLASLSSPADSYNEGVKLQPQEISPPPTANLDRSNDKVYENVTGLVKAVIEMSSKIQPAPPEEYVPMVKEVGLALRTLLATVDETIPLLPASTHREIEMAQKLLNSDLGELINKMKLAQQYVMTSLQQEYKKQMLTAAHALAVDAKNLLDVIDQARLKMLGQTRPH

[12] = test system: Fibrinogen (Alexa647-labelled); assay: fibrinogen binders on compound microarrays, profiling panel, artefact control for SMM control-protein annotation, biochemical, small-molecule microarray, 635/667 nm fluorescence (AID 1131); details: fibrinogen-A647 binding fluorescence, higher = more signal;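 also: z-score merges 667 nm fluorescence with per-spot signal-to-noise over triplicate slides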
[13] = molecular target: Follistatin (Homo sapiens) (UniProt P19883); assay: follistatin binders on small-molecule microarrays, primary screen, biochemical, small-molecule microarray, 635/667 nm fluorescence (AID 1132); details: FST binding, 635 nm fluorescence, higher = more signal
Chain of Follistatin (Homo sapiens) (P19883 whole entry, looked up): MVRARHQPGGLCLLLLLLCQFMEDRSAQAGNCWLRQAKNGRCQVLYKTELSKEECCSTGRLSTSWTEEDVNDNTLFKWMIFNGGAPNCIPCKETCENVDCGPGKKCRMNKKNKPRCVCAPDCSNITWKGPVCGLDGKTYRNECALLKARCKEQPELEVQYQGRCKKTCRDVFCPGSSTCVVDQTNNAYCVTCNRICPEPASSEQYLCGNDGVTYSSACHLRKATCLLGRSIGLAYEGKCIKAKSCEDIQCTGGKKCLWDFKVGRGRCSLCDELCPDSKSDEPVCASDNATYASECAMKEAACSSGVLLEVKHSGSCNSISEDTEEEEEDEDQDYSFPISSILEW

[14] = molecular target: Fibroblast growth factor 2 (Homo sapiens) (UniProt P09038); assay: FGF2 binders on small-molecule microarrays, primary screen, biochemical, small-molecule microarray, 635/667 nm fluorescence (AID 1133); details: small-molecule microarray binding, FGF2, fluorescence 635/667; higher = more signal
Chain of Fibroblast growth factor 2 (Homo sapiens) (P09038 whole entry, looked up): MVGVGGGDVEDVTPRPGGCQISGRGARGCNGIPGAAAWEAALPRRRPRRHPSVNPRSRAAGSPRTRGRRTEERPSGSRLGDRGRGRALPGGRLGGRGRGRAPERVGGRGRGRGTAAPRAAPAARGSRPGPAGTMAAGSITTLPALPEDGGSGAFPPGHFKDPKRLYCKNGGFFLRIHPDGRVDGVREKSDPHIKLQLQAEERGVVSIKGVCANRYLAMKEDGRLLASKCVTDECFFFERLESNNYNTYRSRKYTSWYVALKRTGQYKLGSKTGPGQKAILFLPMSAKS

[15] = mitochondrial membrane potential change in A549 cells, profiling panel, cell-based, JC-1 fluorescence, basal, 24 h, 100 nL (AID 1138); details: higher = more signal;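 also: A549 lung adenocarcinoma cells under basal conditions with no added stimulus; test concentration not given here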
Lefty1 = Lefty1 binders on small-molecule microarrays, primary screen, biochemical, small-molecule microarray, 635/667 nm fluorescence (AID 1139); details: small-molecule microarray binding, fluorescence 635/667; higher = more signal
[16] = test system: wheat germ agglutinin (Triticum aestivum), Alexa647-labelled; assay: wheat germ agglutinin binders on compound microarrays, profiling panel, artefact control for SMM control-protein annotation, biochemical, small-molecule microarray, 635/667 nm fluorescence (AID 1140); details: WGA-A647 binding, 635 nm fluorescence, higher = more signal;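 also: score merges 667 nm feature emission with signal to noise over triplicate slides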
[17] = molecular target: Luciferin 4-monooxygenase (Photinus pyralis) (UniProt P08659); assay: firefly luciferase enzyme inhibitors, primary screen, biochemical, luminescence, purified enzyme, 2006 set (AID 1141); details: SteadyGlo luminescence, 30 min, higher = more signal, called active from +8 up or from −8 down;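 also: cell-free assay with purified firefly luciferase at 100 ng per well in PBS; test concentration not given here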
Chain of Luciferin 4-monooxygenase (Photinus pyralis) (P08659 whole entry, looked up): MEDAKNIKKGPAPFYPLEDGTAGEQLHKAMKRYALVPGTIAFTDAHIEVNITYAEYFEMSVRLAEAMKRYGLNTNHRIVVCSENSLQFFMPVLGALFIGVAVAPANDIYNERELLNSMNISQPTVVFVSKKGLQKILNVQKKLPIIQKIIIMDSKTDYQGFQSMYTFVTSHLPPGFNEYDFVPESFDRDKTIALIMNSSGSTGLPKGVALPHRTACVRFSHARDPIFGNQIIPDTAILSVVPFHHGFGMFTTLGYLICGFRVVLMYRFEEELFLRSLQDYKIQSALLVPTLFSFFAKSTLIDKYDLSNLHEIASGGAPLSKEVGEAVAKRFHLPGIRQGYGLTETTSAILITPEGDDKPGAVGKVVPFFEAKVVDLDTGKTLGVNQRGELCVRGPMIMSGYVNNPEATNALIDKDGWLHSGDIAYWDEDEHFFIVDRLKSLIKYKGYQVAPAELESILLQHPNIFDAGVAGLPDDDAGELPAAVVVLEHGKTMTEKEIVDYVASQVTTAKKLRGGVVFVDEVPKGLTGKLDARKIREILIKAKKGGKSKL

Chain of Albumin (Bos taurus) (P02769 whole entry, looked up): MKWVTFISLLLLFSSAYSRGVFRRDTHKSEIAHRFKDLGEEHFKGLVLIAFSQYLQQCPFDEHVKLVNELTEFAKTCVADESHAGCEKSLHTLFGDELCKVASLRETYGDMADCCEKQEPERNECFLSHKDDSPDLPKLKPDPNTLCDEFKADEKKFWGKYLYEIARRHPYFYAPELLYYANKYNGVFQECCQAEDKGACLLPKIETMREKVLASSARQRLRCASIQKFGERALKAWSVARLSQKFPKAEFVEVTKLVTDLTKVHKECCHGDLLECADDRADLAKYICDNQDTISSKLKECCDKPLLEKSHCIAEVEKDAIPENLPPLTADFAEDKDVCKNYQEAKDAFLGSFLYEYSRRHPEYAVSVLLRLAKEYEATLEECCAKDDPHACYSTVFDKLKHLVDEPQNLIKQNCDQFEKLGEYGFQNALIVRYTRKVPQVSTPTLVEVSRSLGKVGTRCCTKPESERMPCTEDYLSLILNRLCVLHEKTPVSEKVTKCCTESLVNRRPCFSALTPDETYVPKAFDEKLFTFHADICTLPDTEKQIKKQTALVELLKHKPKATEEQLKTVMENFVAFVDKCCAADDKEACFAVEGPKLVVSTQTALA

| SMILES | composite z-score (Albumin (Bos taurus)) | composite Z-score [1] | composite z-score [2] | composite z-score [3] | composite z-score [4] | composite z-score [5] | composite z-score [6] | composite z-score (Sam68 (KHDRBS1)) | composite z-score [7] | composite z-score [8] | composite z-score [9] | composite z-score [10] | composite z-score [11] | composite z-score [12] | composite z-score [13] | composite z-score [14] | z-score [15] | composite z-score (Lefty1) | composite z-score [16] | z-score [17] |
| --- | --- | --- | --- | --- | --- | --- | --- | --- | --- | --- | --- | --- | --- | --- | --- | --- | --- | --- | --- | --- |
| COc1cc(Cc2cc3c(c(CCc4ccccc4)n2)[Si](C(C)C)(C(C)C)OC3)cc(OC)c1OC | -0.237 | -0.334 (inactive) | -0.0697 | -0.165 | 0.0001 | -0.177 | -0.0868 | -0.0118 | 0.182 | 0.255 | 0.151 | -0.162 | 0.0612 | -0.386 | 0.694 | 0.263 | 1.51 | 0.48 | -0.14 | 0.874 (inactive) |
| COc1cc(CO)cc(I)c1O[C@H]1C=C(C(=O)NCCO)C[C@@H](N(CC2CCCCC2)C(=O)c2cc3ccccc3oc2=O)[C@@H]1O | -0.0129 | 0.577 (inactive) | 0.0158 | -0.12 | -0.0979 | 0.14 | 0.379 | -0.461 | 0.538 | 0.358 | 0.309 | 0.238 | -0.071 | 1.02 | 0.175 | 1.17 | 0.272 | 0.275 | 0.516 | -0.462 (inactive) |
| C[C@]1(C(=O)NCCN2CCOCC2)c2ccccc2C(=O)N(Cc2ccccc2)[C@H]1c1ccc(CO)cc1 | -0.0435 | -0.61 (inactive) | -0.257 | -0.154 | 0.733 | 0.652 | 0.389 | -0.791 | -0.479 | 0.657 | 1.6 | -0.385 | -0.43 | -0.665 | 0.0342 | -0.256 | -1.19 | -0.718 | -0.208 | 1.47 (inactive) |
| CN1C2C=C(c3ccc(CO)cc3)C(C3C(=O)N(C(N)=O)C(=O)C32)C1c1cccs1 (stereo not given) | -0.444 | 0.173 (inactive) | 0.0261 | -0.162 | 0.704 | 0.4 | -0.342 | 0.0726 | -0.934 | -0.0029 | -0.734 | -0.343 | -0.0644 | -0.25 | -0.513 | -0.676 | 1.38 | 0.358 | -0.543 | -1.49 (inactive) |
| C=CC[C@@]12N=C(c3ccc(OCCCO)cc3)O[C@@H]1c1ccccc1CN(Cc1ccccc1)C2=O | 0.127 | 0.999 (inactive) | 0.0242 | -0.053 | 0.496 | 1.96 | 0.377 | 1.29 | 0.213 | 1.02 | 2.93 | 1.18 | 1.05 | 0.639 | 1.33 | 0.761 | -0.309 | 0.239 | 0.65 | -1.79 (inactive) |
| COc1ccc([Si](C)(C)[C@H]2[C@H](CC(=O)N(CCO)Cc3ccccc3)O[C@@]3(C(=O)N(C)c4ccccc43)[C@@H]2C)cc1 | 0.748 | -0.0798 (inactive) | 0.0833 | -0.155 | 0.384 | 0.136 | 0.177 | 1.05 | 1.21 | 0.664 | 1.62 | 1.08 | 0.711 | -0.0177 | 1.06 | 1.01 | 1.61 | 1.11 | -0.0039 | 0.59 (inactive) |
